The results in this text go back to PubChem BioAssay (NCATS).

The structures appear in SMILES notation. Where “and” joins values, the source holds several entries; their conditions need not be identical. Equal entries are not always repeated. Inconclusive results are not listed. A number with no mark means an inactive call. Calls of active or inactive are those of the source. The call rests on the fitted dose curve; in most records, active means well fitted cell-killing curve with a large enough effect; inconclusive means small, poorly fitted or top-dose-only effect; inactive means no such curve, though single readings can be large or run the other way.
Potency means the concentration at half of the fitted maximal effect.

The nature of this experiment: qHTS of pediatric cancer cell lines to identify multiple opportunities for drug repurposing: Primary screen for SK-N-MC cells (AID 1347093). The following applies: SK-N-MC viability, CellTiter-Glo luminescence, 48 h; series mostly up to 46 µM; activity change, negative = cytotoxic: at the top concentration. An excerpt: Drug repurposing or repositioning has been offered as a strategy for drug development in oncology programs. This approach has special potential for childhood cancers and other rare or orphan diseases, where the expected return on new drug development has been a disincentive to pharmaceuticals.
In this project we exploit the poly-pharmacology of drugs to discover new indications via phenotypic screening of a panel of 19 well-characterized cell lines derived from solid tumors seen in children and adolescents. The goal is to identify approved drugs with previously unrecognized anticancer properties that has the potential to reveal new mechanisms and biological processes involved in carcinogenesis or drug resistance. We employed a titration-based paradigm (quantitative high-throughput screening or qHTS), where all compounds were tested at multiple concentrations for their effect on cell viability. Concentration-response curves (CRCs) were derived directly from the primary screen, and both potency and efficacy values were used to identify compounds with robust bioactivity profiles. We screened the NIH Chemical Genomics Center (NCGC) Pharmaceutical Collection (NPC) and Mechanism Interrogation Plate (MIPE) small molecule collections of approved and investigational compounds against these cell lines; and measured metabolically active cells after 48 hours of compound treatment as a proxy for cell viability.
Assay Submitter: Nathalia J. Martinez, National Center for Advancing Translational Sciences, National Institutes of Health, Rockville, MD, USA; email: natalia.martinez@nih.gov
[1] Shen, M et al. Quantitative high-throughput phenotypic screening of pediatric cancer cell lines identifies multiple opportunities for drug repurposing. Oncotarget 2017 Dec 19;9(4):4758-4772. PMID 29435139.
The cells were obtained from University of North Carolina (UNC), Pediatric Preclinical Testing Program (PPT), and Coriell Institute (CI).
qHTS cell viability assay:
Cells were assayed in growth media at a density of 500-1,000 cells/well. Five microliters of cells were dispensed into 1,536-well, white, solid-bottom, TC-treated plates (Greiner Bio One) using a multidrop dispenser and incubated at 37 degrees C, 5% CO2, under a humidified atmosphere for 5 hours. Twenty-three nanoliters of compounds and controls (neutral control DMSO or positive control bortezomib at final concentration of 2.3 µM) were subsequently transferred by Kalypsys pintool. For primary screens, the MIPE collection was tested at 11-point dilutions (final concentrations range from 0.78 nM to 46 µM) and the NPC collection at 8-point dilutions (final concentrations range from 0.59nM to 46 µM). Compounds tested in follow-up screens were assayed at 11-point dilutions. Cells were incubated for 48 hours, followed by addition of 3 uL of CellTiter-Glo (Promega). After a 15 min incubation at room temperature, samples were analyzed for luminescence intensity using a ViewLux High-throughput CCD imager equipped with clear filters.
A general note: Quantitative high-throughput screening tests each substance at several concentrations.
With `C[N+]1(CCF)[C@@H]2CC[C@H]1CC(OC(=O)C(O)(c1ccccc1)c1ccccc1)C2` (stereo not given in full), the “activity change, negative = cytotoxic” value was 2.69%.
The same measure, in the same setting: under `C[C@]12CC[C@@H]3c4ccc(OC(=O)N(CCCl)CCCl)cc4CC[C@H]3[C@@H]1CC[C@@H]2OP(=O)(O)O` stands 4.81%; under `O=C1c2ccccc2C(=O)c2ccccc21`, 2.3% [at 16.1 µM].
Consider `CCCN(CCC)C(=O)Cc1c(-c2ccc(Cl)cc2)nc2ccc(Cl)cn12`, for which the Potency was 16.8 µM (active).
On the same count and under the same terms, in the case of `C[C@]12CCC(=O)C=C1CC[C@@H]1[C@H]3CC[C@](C)(O)[C@@]3(C)CC[C@@H]12` it was 30.9 µM (active).
With `C=CCC1([C@H](C)CCC)C(=O)NC(=O)NC1=O`, the “activity change, negative = cytotoxic” value is -22.4% [at 92.7 µM].
For `CC(C)(N)Cc1ccccc1Cl`, the “activity change, negative = cytotoxic” value was -6.23%.
Same read-out and setting: in the case of `CC(C)N(CCC(C(N)=O)(c1ccccc1)c1ccccn1)C(C)C` (stereo not given) it was -28%.
Same read-out and setting: under `CC(C)(C)NCC(O)c1cc(Cl)c(N)c(C(F)(F)F)c1` (stereo not given) stands -32%; under `CCCCCCCCCC(=O)O[C@H]1CC[C@H]2[C@@H]3CCC4=CC(=O)CC[C@@H]4[C@H]3CC[C@]12C`, 6.74%; under `C[C@]12CC[C@@H]3c4ccc(OC(=O)N(CCCl)CCCl)cc4CC[C@H]3[C@@H]1CC[C@@H]2O`, -15.9%.
Still for that read-out and setting: under `COc1cc(CCN)cc(OC)c1OC` stands -20.3% [at 92.7 µM]; under `CCN(CC)CCc1c[nH]c2ccccc12`, -19.6% [at 155 µM].
Consider `CCN[C@H](C)Cc1cccc(C(F)(F)F)c1`, for which the “activity change, negative = cytotoxic” value was -0.861% [at 92.7 µM].
The same measure, in the same setting: under `C[C@]12CC[C@H]3[C@@H](CCC4=CC(=O)CC[C@@H]43)[C@@H]1CC[C@@H]2OC(=O)CCc1ccco1` stands -7.87%; under `CC(C)c1cccc(C(C)C)c1O`, -30.9%.
On the same count and under the same terms, in the case of `c1ccc2c(c1)sc1ccccc12` it was -15.5%.
The same measure, in the same setting: in the case of `COc1ccc2c3c1O[C@H]1[C@H](O)CC[C@H]4[C@@H](C2)N(C)CC[C@@]341` it was -19.5% [at 92.7 µM].
Turning to `Cc1ncsc1CCCl`, the “activity change, negative = cytotoxic” value was 12.1%.
For the compound `COc1cccc2c1C(=O)c1c(O)c3c(c(O)c1C2=O)C[C@@](O)(C(=O)CO)CC3OC1CC(N2CCOC(OC)C2)C(O)C(C)O1` (stereo not given in full), the Potency is 0.0084 µM (active).
For `CCC1(CC)C(=O)C=CNC1=O`, the “activity change, negative = cytotoxic” value is 10.9%.
The same measure, in the same setting: under `CC(=O)C1CCOC1=O` (stereo not given) stands -15.8%; under `Oc1ccc(Cl)cc1`, -1.16%.
Still for that read-out and setting: in the case of `NC1=NC(=O)C(c2ccccc2)O1` (stereo not given) it was -3.68%; in that of `CCOP(=S)(OCC)Oc1ccc2c(C)c(Cl)c(=O)oc2c1`, 38.5%; in that of `CC(C)(C)NCC(O)c1ccccc1Cl` (stereo not given), -0.344%.
As for `CCc1cc2c(s1)-n1c(C)nnc1CN=C2c1ccccc1Cl`, the “activity change, negative = cytotoxic” value was -3.28%.
Regarding `CC(=O)OCC1=C(C(=O)O)N2C(=O)[C@@H](N)[C@H]2SC1`, the “activity change, negative = cytotoxic” value is 2.44% [at 16.1 µM].
Still for that read-out and setting: in the case of `NNc1ccccc1` it was -20.3%.
For `CCOC(=O)CC(SP(=S)(OC)OC)C(=O)OCC` (stereo not given), the Potency result is “inactive”.
For the compound `COP(=S)(OC)Oc1cc(Cl)c(Cl)cc1Cl`, the “activity change, negative = cytotoxic” value is 16.6%.
The same measure, in the same setting: in the case of `COC1CC(=C(c2cccs2)c2cccs2)C[N+](C)(C)C1` (stereo not given) it was -27.1%; in that of `CNC(C)(C)Cc1ccccc1`, -10.7%; in that of `NCCc1ccc(O)cc1`, 9.4%.
The same measure, in the same setting: under `COc1ccc2c(c1OC)C(=O)O[C@H]2[C@@H]1c2cc3c(cc2CCN1C)OCO3` stands -3.45%; under `CCCOC(=O)c1cncn1C(C)c1ccccc1` (stereo not given), -3.04%; under `Nc1ccc([As](=O)(O)O)cc1`, -19.8%.
`CN1C(=O)COc2c(C(=O)NC3CN4CCC3CC4)cc(Cl)cc21` (stereo not given): the Potency result is “inactive”.
`COP(=S)(OC)Oc1ccc(S(=O)(=O)N(C)C)cc1`: the “activity change, negative = cytotoxic” value is -15.1%.
For the compound `CC(NC(C)(C)C)C(=O)c1cccc(Cl)c1` (stereo not given), the Potency was 1.1 nM (active) and 29.6 µM (active).
